Results on twelve molecules are retold here after PubChem BioAssay (NCI).

Structures are written as SMILES. The panel holds about 83,000 compounds, 20% with a hit somewhere; the sample as a whole holds those more often.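 The endpoint reported here, percent growth, reads 100 for growth as untreated, 0 for no net growth and -100 for all cells dead.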 Calls of active or inactive are those of the source. Rule for the calls: active = growth percent below 10; inactive = the rest.

The subject of the first experiment is SF-295 CNS. Put plainly: NCI-60 one-dose screen, 48 h (100 = growth as untreated, 0 = no growth, -100 = all killed). As to conditions: 10 µM unless noted.
In the case of `CC1=CCC(OC(=O)C(C)(O)CCC(O)(C(=O)OC2(C)C=CC(O)(C(C)C)CC2)C(C)C)(C(C)C)CC1` (configuration not stated), the growth was 101% (inactive).
On to `CCCCCCNC(=O)Nc1ccc2cc3ccc(NC(=O)NCCCCCC)cc3nc2c1`, for which the growth is -47.5% (active).
Take `C[C@H]1[C@H](C)CC[C@]2(C(=O)NCC#CCN3CCN(C)CC3)CC[C@]3(C)C(=CC[C@@H]4[C@@]5(C)Cc6c([nH]c7ccccc67)C(C)(C)[C@@H]5CC[C@]43C)[C@H]12`: the growth is 106% (inactive).
Same read-out and setting: to `O=C(/C=C(/C=C/c1coc2ccccc12)OB(F)F)/C=C/c1coc2ccccc12` belongs 101% (inactive).

Another experiment has as its system SF-539 CNS. The experiment is described as above. As to conditions: 10 µM unless noted.
On to `Cc1cccc(NC(=O)Nc2ccc(-c3ccc4c(c3)NC(=O)/C4=C\c3ccc[nH]3)cc2)c1`, for which the growth is 62.7% (inactive).
`Cc1cc2nc3c4cc(C=O)ccc4n(CCN(C)C)c3nc2cc1C`: the growth is 21% (inactive).
Consider `c1ccc2c(-c3nccs3)c[nH]c2c1`, for which the growth was 96.4% (inactive).
Regarding `COc1cc(NC(C)CCCNC(=O)CCC(=O)NCCCNCCCCCCCCCCNCCCNC(=O)CCC(=O)NCCCC(C)Nc2cc(OC)cc3cccnc23)c2ncccc2c1` (configuration not stated), the growth is 75.7% [8 µM] (inactive).
Same read-out and setting: with `O=C1c2ccc3c4c(ccc(c24)C(=O)N1CCCNCc1ccccc1)C(=O)N(CCCNCc1ccccc1)C3=O` the figure was -69.6% (active); with `COc1ccc(CNCCN2C(=O)c3ccc4c5c(ccc(c35)C2=O)C(=O)N(CCNCc2ccc(OC)c(OC)c2OC)C4=O)c(OC)c1OC`, -47.7% (active); with `CCN(CC)c1ccc(C(=O)c2ccccc2)cc1`, 97.7% (inactive).
Consider `COc1cc2c(c(O)c1Cl)C(=O)c1c(O)cc(C[C@H](C)O)cc1[C@H]2[C@H]1c2cc(C[C@H](C)O)cc(O)c2C(=O)c2c1cc(OC)c(Cl)c2O`, for which the growth is -8.14% (active).
